HEK293 tox: cytotoxic compounds in HEK 293 cells | HEK 293 viability, ATP luminescence (CellTiter-Glo), 48-72 h | Potency, µM (titrated, usually from 115 µM), without a hit: at the top dose activity change, negative = cytotoxicity, usual class: inhibitors | 94,000 compounds, 6.6% hits | AID 1345083; note: nearly all actives have a fitted effect of over 60% in size
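HEK 293 cells seeded at 250 cells/well were exposed to compound for 48 or 72 hr at 37 degree Celsius. Viability taken as ATP content by CellTiter-Glo luminescence.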
hNpr1 antagonist: human Npr1 receptor antagonism; P16066; HEK293 hNpr1 GloSensor cGMP, ANP-stimulated luminescence; Potency, µM (series often up to 46.3 µM), for inactives: at the highest dose activity change, negative = inhibition, hits mostly inhibitors; 76,000 compounds, 1.6% hits; AID 1347048; calls by dose curve; note: nearly all actives have a fitted effect of over 60% in size
Target sequence (P16066 whole entry, looked up): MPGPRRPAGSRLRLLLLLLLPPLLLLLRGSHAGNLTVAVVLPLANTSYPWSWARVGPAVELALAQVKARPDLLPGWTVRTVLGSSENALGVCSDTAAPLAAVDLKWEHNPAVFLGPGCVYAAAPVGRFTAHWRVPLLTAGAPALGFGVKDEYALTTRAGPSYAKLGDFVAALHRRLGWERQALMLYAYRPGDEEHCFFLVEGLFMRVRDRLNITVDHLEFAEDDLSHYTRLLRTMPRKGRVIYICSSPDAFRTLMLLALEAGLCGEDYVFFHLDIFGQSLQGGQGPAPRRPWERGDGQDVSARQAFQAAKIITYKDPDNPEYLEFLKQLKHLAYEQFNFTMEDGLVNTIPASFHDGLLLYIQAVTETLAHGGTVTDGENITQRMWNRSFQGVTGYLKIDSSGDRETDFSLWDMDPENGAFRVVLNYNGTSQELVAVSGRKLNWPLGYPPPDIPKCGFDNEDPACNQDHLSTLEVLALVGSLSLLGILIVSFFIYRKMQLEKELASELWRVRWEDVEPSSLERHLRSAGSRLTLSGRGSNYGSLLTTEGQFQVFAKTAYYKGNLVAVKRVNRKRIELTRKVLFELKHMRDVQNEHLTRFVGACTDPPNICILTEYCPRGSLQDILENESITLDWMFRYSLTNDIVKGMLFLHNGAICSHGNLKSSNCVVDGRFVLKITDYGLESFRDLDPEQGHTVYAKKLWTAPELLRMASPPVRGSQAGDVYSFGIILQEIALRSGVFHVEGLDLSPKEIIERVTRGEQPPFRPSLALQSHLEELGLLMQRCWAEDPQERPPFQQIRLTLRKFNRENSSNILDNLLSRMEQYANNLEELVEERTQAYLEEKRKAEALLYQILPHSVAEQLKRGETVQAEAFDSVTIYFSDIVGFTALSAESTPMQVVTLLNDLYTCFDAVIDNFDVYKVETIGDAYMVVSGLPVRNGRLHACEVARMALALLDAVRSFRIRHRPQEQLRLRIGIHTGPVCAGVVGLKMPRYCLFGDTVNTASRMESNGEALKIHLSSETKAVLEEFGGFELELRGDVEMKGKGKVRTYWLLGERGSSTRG
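HEK293 cells stably expressing human Npr1 and cGMP GloSensor pGS-40F, loaded 2 h with 2% GloSensor reagent, given compound 30 min at room temperature. Luminescence read before and 20 min after 0.1 nM hNppA.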
FLuc inh: inhibitors of firefly (Photinus pyralis) luciferase. purified P. pyralis luciferase, luminescence, biochemical. P08659. AID 1347043. 76,000 compounds, 2.5% hits. Potency, µM (top dose mostly 115 µM), actives largely listed as inhibitors; note: nearly all actives have a fitted effect of over 65% in size
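Biochemical qHTS: compound (6-point titration) added to 10uM D-luciferin plus 10uM ATP in Tris acetate pH 7.5 buffer with Mg, Tween-20 and BSA, then purified enzyme at 10nM; light output imaged.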
NIH3T3 tox: NIH 3T3 cell cytotoxicity; NIH 3T3 viability, CellTiter-Glo ATP luminescence, 48-72 h; Potency, µM (doses to about 96.7 µM), inactives show at the top dose activity change, negative = cytotoxicity, actives largely listed as inhibitors; 94,000 compounds, 4.3% hits; note: nearly all actives have a fitted effect of over 55% in size
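Luminescent ATP readout (CellTiter-Glo, 10 min RT) after 48 or 72 hr compound exposure of NIH 3T3 cells seeded at 400 cells/well in 1536-well format; quantitative HTS.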
SNCA viab count: reduces viability of HEK-293 SNCA reporter cells; 150,000 compounds, 0.12% hits; HEK-293-SNCA-luc viability, GF-AFC fluorescence, 24 h; Potency, µM (series often up to 57.1 µM), without a hit: at the top dose activity change, negative = cytotoxicity, actives largely listed as cytotoxic;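 note: 0% = DMSO-treated cells and -100% = medium-only wells without cells; nearly all actives have a fitted effect of over 30% in size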
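HEK-293-SNCA-luc cells (1500/well) plated 24 h, then exposed 24 h to a dilution series; GF-AFC added 30 min at 37C, fluorescence 405/540 nm; normalised to medium-only and DMSO wells, Hill fit.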
SNCA expr inh: inhibitors of alpha-synuclein (SNCA) gene expression; HEK-293 SNCA-luciferase knock-in, luminescence, 24 h; Potency, µM (titrated, usually from 57.2 µM), for the others: top-dose activity change, negative = inhibition, hits mostly inhibitors; 140,000 compounds, 0.17% hits;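 note: plate controls were DMSO cells for no effect and cell-free wells for full effect; nearly all actives have a fitted effect of over 45% in size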
An asterisk follows results filed as active; i = inactive; u = inconclusive; x = no result shown; [ ] = remark or other dose. Compounds with a hit are over-represented: about 7.2% of the library has one in this group of screens. Unless noted, calls come from the whole dose curve; as a rule, active = well fitted curve in the direction sought with a large enough effect; inconclusive = small, poorly fitted or top-dose-only effect, or another doubt; inactive = no such curve, though single readings can be large; an effect the other way counts as inactive or inconclusive. Unless noted, % is set by controls: 0 for no effect and ±100 for the full control effect; potency is the fitted concentration of half-maximal effect.

SMILES | HEK293 tox | hNpr1 antagonist | FLuc inh | NIH3T3 tox | SNCA viab count | SNCA expr inh
CSc1cccc(NC(=O)COc2cccc(-c3nnc4n3CCCC4)c2)c1 | u | -0.6% | i | -22.8% | -6.7% | 16.0%
COc1cccc(-c2cc3c(ccn3Cc3cccnc3)c(C3=CCOCC3)n2)c1OC | 100µM* | 0.0%[70.6 µM] | i | 70.8µM* | -14.3%[87.6 µM] | -12.1%[87.6 µM]
CCN1c2cc(C(=O)Nc3ccc(C)c(F)c3)ccc2C(=O)N2CCCCCC21 (stereo unspecified) | u | 0.0% | i | 39.8µM* | 12.3%[12.5 µM] | -19.1%
CN(C)C(=O)c1ccc(-c2cnc3[nH]cc(CC(=O)N4CCOCC4)c3c2)cc1 | u | -1.9%[70.6 µM] | i | u | 2.9%[87.6 µM] | -3.5%[87.6 µM]
COc1ccc(-n2nc3n(c2=O)CCN(Cc2ccsc2)C3)cc1 | u | x | x | 31.6µM* | -22.3% | 50.6%
O=C1c2cnc(-c3cc(F)cc(F)c3)nc2OCCN1Cc1ccc(F)cc1F | u | -19.2%[70.6 µM] | i | -22.2%[138 µM] | 1.6%[87.6 µM] | 12.9%[87.6 µM]
CCCCCNc1ncnc2c1CN(c1ccc(Cl)cc1)C(=O)CN2C | u | -1.7% | i | u | 7.6% | -27.7%
CCc1ccc(N2CC(c3noc(-c4ccccc4)n3)CC2=O)cc1 (stereo unspecified) | 79.4µM* | 1.2% | i | u | 3.4% | -20.4%
O=[S+]([O-])(NCC1CN(Cc2cccc(Cl)c2)CC12CN(c1ccccc1)C2)c1ccccc1 (stereo unspecified) | u | -7.9% | i | u | -14.5% | u
COc1ccc(Nc2ccnc(N3CCN(C(=O)C4CCCC4)CC3)n2)cc1 | 28.2µM* | x | x | u | -5.8% | -16.2%
COc1ccc(-n2nc(C)c([C@@H]3C=C[C@@H](NCc4ccccc4)C3)c2C)cc1 | 79.4µM* | u | 50.1µM* | u | -19.4%[87.6 µM] | 12.6%[87.6 µM]
COc1ccc(CN2Cc3[nH]cnc3C[C@H]2c2nc(-c3ccc(C)cc3)no2)cc1 | 100µM* | -21.9%[70.6 µM] | 39.8µM* | 79.4µM* | -19.1%[87.6 µM] | u
O=C(NCCCc1ccccc1)c1nc2sccn2c1-c1ccc(F)cc1 | 100µM* | x | x | u | u | -10.3%[87.6 µM]
COc1ccc(-c2cc(N3CCCN(C(=O)Cc4cccc(OC)c4)CC3)n[nH]2)cc1 | u | 0.9% | i | -20.0% | -13.3% | 27.7%
COc1ccccc1-c1cccc(CN2CCCC(C(=O)Nc3ccc(F)cc3)C2)c1 (stereo unspecified) | 12.6µM* | x | x | u | u | u
COc1ccc(CN2C(=O)[C@@H]3C[C@@H](CN3CC3CC3)Oc3ccccc32)cc1 | u | -29.7%[70.6 µM] | i | 79.4µM* | u | u
CC(C)c1ccc(CC(=O)N2CCCc3ncc(C(=O)NCCOc4ccccc4)cc32)cc1 | 39.8µM* | u | u | u | -22.8% | 7.4%
CCN1c2cc(C(=O)Nc3cccc(C)c3)ccc2C(=O)N2CCCC21 (stereo unspecified) | u | 6.5% | i | u | -11.6%[12.5 µM] | 14.5%
Oc1ccc(-c2cc3c(cn2)CN(Cc2ccccc2)CCN3)cc1F | u | -2.1%[70.6 µM] | 25.1µM* | u | u | u
Cc1nn(-c2ccccc2)c2c1C(C(C)C)N(C1CCCN(C(=O)c3ccccc3F)C1)C2=O (stereo unspecified) | 35.5µM* | x | x | u | x | x
Cn1nccc1C(O)c1cc2n(n1)CCN(Cc1nc(C3CC3)no1)C2 (stereo unspecified) | -0.1% | 0.3% | i | -14.7% | -7.0% | 1.9%
N#CC1CCN(C(=O)c2cc(-c3cccs3)c3cccn3n2)CC1 | 79.4µM* | x | x | u | -4.1%[87.6 µM] | -1.9%[87.6 µM]
O=C1NCc2ccccc2CC12CCN(Cc1c[nH]c3ccccc13)CC2 | u | x | x | u | -12.3% | -1.2%
CCCNC(=O)N1CCCC(c2nc(C3CCOCC3)no2)C1 (stereo unspecified) | -9.0% | 14.7% | i | -12.6% | -0.8% | 6.5%
Cc1ccccc1-c1nccc2c(=O)cc(N(C)C3CCOCC3)oc12 | -25.5%[172 µM] | -3.7%[70.6 µM] | i | 25.1µM* | 0.4%[87.6 µM] | -22.7%[87.6 µM]
SMILES | HEK293 tox | hNpr1 antagonist | FLuc inh | NIH3T3 tox | SNCA viab count | SNCA expr inh
COCCNC(=O)C1(C)CN(Cc2ccccc2)Cc2ccc(Nc3ccccc3)nc21 (stereo unspecified) | u | -1.6%[70.6 µM] | i | u | -24.5%[87.6 µM] | -2.6%[87.6 µM]
COC1CN(c2cccc(F)c2)C12CCN(C(=O)NC(C)(C)C)CC2 (stereo unspecified) | u | -0.5% | i | -18.1% | -2.2% | u
CCNC(=O)Nc1ncc(-c2cc(-c3c(C)cc(OC)cc3C)nc(-c3cnccn3)n2)s1 | x | x | x | x | -14.3% | x
c1ccc(-c2cnc3n[nH]c(-c4ccccc4)c3n2)cc1 | 100µM* | -11.6%[70.6 µM] | i | u | -23.3%[87.6 µM] | -20.3%[87.6 µM]
O=C(c1cccc(Cl)c1)N1CCCC(c2nn(-c3ccccn3)c(=O)[nH]2)C1 (stereo unspecified) | i | x | x | -8.8% | -2.6% | -15.9%
Cn1ncc2c(C(=O)NCCCc3ccccc3)cc(-c3ccc(C(F)(F)F)cc3)nc21 | u | x | x | -35.3% | x | x
COc1ccc(-c2cccc(C(=O)NCCCc3ccccc3)c2)nn1 | 79.4µM* | x | x | u | x | x
O=C(NCc1cccs1)c1ccc2nnc(CC3CC3)n2c1 | i | x | x | u | 13.7%[87.6 µM] | 26.5%[87.6 µM]
COc1ccccc1NC(=O)Cn1c(=O)n(-c2ccccc2)c(=O)c2c1cc(C)n2C | -9.0% | -0.3% | i | i | -5.7% | -23.5%
COCCOC1CCN(C(=O)c2ccc(Cc3c(C)noc3C)o2)CC1 | -1.1% | -2.6% | i | i | 10.4%[12.5 µM] | 22.5%
Cc1ccc(-c2noc([C@@H]3C[C@@H](O)CN3Cc3ncc[nH]3)n2)cc1F | u | -10.5%[70.6 µM] | 25.1µM* | u | -6.8%[87.6 µM] | 200.2%[87.6 µM]
CCOc1ccc(NC(=O)Nc2c(N3CCCCC3)c(-c3cccc(F)c3)nn2C)cc1 | u | x | x | u | -3.5% | -1.2%
COc1ccc(NC(=O)c2cnc3c(c2)N(C(=O)Cc2cccc(C(F)(F)F)c2)CCC3)cc1OC | u | 0.1% | i | u | -6.6% | 5.0%
C1=C(c2nc(-c3cncnc3)cc3c2ccn3Cc2cccnc2)CCOC1 | -16.2%[172 µM] | 2.6%[70.6 µM] | i | u | -4.6%[87.6 µM] | 8.9%[87.6 µM]
Cc1ccsc1C(=O)N1CCCn2cc(-c3cccc(C#N)c3)nc21 | u | -14.7% | 31.6µM* | -14.1% | 8.4% | 67.3%
Cc1ccc(CN2CCC(Cn3c(C)cnc3-c3cccnc3)CC2)s1 | u | x | x | u | -2.8% | u
CCOC(=O)C1=C(C)N=C2SC=C(CC(=O)Nc3ccc(C)c(C)c3)N2C1c1cccc(OC)c1 (stereo unspecified) | 44.7µM* | -16.5% | i | 39.8µM* | -11.4% | -8.2%

High-throughput results as filed in PubChem.
